This passage reports composite z-score and z-score results from PubChem BioAssay.

Assay [1] can be described thus: small molecules captured by biotinylated probe aFSTL3 – biochemical, small-molecule microarray, fluorescence 635/667, stem cell growth factor project, primary screen (AID 1064).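 Further: measures binding of the biotinylated anti-FSTL3 antibody to printed compounds.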 To be noted: higher = more signal.
Assay [2] is described as follows: binders from COS7 lysate, DM2A8 probe, primary screen, torsin A project, cell lysate, small-molecule microarray, fluorescence 635/667 (AID 1065). The note with it: higher = more signal, COS7 lysate expressing mutant human TOR1A.
A short description of assay [3]: small molecules captured by biotinylated probe aFGF2 – biochemical, small-molecule microarray, fluorescence 635/667, stem cell growth factor project, primary screen (AID 1067).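 Further: measures binding of biotinylated aFGF2 protein to printed compounds on slides; z-score merges feature fluorescence and signal-to-noise across triplicate slides.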 To be noted: higher = more signal.
Assay [4] in a line: small molecules captured by biotinylated probe aFGF10 – biochemical, small-molecule microarray, fluorescence 635/667, stem cell growth factor project, primary screen (AID 1071).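 Further: score merges 667 nm spot intensity and signal to noise from triplicate slides.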 The note with it: higher = more signal.
Assay [5] has as its target Neurogenic locus notch homolog protein 2 (Homo sapiens) (UniProt Q04721). Briefly: small molecules binding Notch2 protein – biochemical, small-molecule microarray, 635 nm fluorescence, stem cell growth factors, primary screen (AID 1073). The note with it: higher = more signal.
Assay [6] deals with Pro-neuregulin-1, membrane-bound isoform (Homo sapiens) (UniProt Q02297). Briefly: small molecules binding neuregulin-1 protein – biochemical, small-molecule microarray, fluorescence 635/667, psychiatric disease protein project, primary screen (AID 1075).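 Further: score combines 667 nm spot fluorescence with signal to noise.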 To be noted: NRG1 binding, 635 nm fluorescence, higher = more signal.
Pro-neuregulin-1, membrane-bound isoform (Homo sapiens), sequence (Q02297 whole entry, looked up, the tested form may be a part, canonical isoform): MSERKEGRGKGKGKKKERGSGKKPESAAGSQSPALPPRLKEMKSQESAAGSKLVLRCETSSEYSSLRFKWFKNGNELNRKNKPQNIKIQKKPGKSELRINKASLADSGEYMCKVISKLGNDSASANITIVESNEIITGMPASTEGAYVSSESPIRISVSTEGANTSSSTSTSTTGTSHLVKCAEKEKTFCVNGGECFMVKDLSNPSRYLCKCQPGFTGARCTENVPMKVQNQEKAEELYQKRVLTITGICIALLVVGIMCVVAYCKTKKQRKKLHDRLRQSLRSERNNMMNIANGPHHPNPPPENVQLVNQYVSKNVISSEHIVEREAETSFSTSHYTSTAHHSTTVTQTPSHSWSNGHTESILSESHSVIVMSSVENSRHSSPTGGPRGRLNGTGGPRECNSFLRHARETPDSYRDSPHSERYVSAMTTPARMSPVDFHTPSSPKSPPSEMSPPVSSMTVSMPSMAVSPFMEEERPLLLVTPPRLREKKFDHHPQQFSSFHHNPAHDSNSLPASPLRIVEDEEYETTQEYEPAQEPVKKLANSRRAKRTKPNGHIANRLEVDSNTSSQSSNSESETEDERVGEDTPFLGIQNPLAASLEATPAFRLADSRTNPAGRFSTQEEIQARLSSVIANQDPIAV
The subject of assay [7] is Neuregulin-1 EGF-like domain. Put plainly: small molecules binding NRG1 EGF domain – biochemical, small-molecule microarray, 635 nm fluorescence, primary screen (AID 1081).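 Further: binding of the protein to compounds printed on small-molecule microarray slides.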 The note with it: higher = more signal.
Assay [8] in a line: FRG1 expression reporter modulators in myotubes – cell-based, C2C12 myotubes, firefly/Renilla luciferase, luminescence, FRG1 inhibition for FSHD, primary screen (AID 1084). To be noted: FRG1 promoter luciferase, higher = more signal, called active from +8 up or from −8 down.
A short description of assay [9]: small molecules captured by biotinylated probe aFST – biochemical, small-molecule microarray, fluorescence 635/667, stem cell growth factor project, primary screen (AID 1086).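 Further: score merges 667 nm fluorescence with signal-to-noise of each printed compound spot.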 The note with it: higher = more signal.
Assay [10] in a line: binders of probe aHhip on microarray, primary screen, stem cell growth factor project, biochemical, small-molecule microarray, fluorescence 635/667 (AID 1087).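 Further: score merges spot fluorescence at 667nm with spot signal to noise ratio.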 The note with it: higher = more signal.

Active and inactive are the calls of the source.

Neurogenic locus notch homolog protein 2 (Homo sapiens), sequence (Q04721 whole entry, looked up, canonical isoform): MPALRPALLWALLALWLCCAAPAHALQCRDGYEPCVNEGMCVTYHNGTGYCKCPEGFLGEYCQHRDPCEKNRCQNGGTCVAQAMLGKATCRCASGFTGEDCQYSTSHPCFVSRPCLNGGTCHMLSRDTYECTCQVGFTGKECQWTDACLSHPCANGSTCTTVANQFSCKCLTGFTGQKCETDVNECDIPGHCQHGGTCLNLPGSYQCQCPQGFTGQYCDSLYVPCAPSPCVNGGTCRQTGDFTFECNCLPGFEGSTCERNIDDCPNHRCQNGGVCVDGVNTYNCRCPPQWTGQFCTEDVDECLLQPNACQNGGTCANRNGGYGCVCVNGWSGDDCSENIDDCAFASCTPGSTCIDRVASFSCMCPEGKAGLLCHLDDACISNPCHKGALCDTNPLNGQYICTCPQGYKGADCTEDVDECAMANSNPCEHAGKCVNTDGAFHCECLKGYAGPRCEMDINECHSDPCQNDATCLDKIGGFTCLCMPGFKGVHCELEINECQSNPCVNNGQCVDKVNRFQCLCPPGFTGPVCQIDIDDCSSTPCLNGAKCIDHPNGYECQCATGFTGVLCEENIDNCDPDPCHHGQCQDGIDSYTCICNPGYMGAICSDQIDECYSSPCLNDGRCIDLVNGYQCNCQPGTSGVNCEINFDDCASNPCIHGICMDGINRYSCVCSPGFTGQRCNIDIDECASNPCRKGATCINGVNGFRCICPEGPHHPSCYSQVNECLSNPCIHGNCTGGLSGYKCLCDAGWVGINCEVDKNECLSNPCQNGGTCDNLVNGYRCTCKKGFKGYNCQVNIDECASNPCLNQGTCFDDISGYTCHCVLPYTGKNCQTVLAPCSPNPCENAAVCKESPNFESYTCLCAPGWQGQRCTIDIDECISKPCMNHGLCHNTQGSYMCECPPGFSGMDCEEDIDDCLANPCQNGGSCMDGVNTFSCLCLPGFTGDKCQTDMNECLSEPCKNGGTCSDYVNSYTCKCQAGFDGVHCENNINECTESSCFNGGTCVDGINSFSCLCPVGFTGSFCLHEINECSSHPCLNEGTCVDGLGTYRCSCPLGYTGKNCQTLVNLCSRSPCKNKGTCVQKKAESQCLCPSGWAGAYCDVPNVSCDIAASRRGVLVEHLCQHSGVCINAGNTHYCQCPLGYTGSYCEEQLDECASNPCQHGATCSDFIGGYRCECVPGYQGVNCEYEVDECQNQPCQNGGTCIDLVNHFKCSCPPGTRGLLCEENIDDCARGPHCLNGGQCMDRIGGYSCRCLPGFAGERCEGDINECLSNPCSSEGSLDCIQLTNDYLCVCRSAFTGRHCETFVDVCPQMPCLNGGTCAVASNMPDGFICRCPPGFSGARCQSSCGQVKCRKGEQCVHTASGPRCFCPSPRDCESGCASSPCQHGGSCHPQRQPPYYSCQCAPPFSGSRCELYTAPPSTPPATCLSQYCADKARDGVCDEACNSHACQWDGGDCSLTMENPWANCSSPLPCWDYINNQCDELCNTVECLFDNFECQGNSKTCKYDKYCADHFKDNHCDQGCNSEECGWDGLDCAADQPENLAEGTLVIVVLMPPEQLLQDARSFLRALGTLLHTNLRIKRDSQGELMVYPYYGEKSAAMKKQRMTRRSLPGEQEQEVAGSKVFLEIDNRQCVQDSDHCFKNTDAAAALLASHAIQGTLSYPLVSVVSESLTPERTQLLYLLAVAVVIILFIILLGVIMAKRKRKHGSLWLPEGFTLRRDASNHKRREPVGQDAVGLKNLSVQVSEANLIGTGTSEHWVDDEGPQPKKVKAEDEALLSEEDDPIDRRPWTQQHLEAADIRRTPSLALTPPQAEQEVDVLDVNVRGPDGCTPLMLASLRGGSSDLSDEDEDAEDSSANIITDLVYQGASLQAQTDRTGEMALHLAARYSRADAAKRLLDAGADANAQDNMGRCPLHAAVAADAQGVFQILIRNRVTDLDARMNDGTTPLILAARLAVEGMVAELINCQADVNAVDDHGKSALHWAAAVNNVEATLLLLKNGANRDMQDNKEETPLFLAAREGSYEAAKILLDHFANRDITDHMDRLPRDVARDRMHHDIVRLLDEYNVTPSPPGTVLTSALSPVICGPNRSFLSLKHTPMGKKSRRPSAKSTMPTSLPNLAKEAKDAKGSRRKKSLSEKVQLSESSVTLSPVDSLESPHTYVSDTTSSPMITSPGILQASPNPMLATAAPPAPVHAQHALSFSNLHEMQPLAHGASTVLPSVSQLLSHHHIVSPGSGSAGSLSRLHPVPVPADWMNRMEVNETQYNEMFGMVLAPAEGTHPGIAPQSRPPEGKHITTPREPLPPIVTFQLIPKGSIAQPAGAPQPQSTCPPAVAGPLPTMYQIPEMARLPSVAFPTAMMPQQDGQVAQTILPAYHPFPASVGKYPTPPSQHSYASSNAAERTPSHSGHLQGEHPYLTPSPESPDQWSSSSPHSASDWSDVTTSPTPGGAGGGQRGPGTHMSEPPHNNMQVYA

Turning to `C[C@H]1CC[C@H]2C(=O)OC(COc3ccc(C(C)(C)C)cc3)CN2[C@@H]1c1ccc(Br)cc1` (stereo not given in full), the composite z-score was -0.373 in assay [1]; -0.52 in assay [2]; -0.169 in assay [3]; 0.62 in assay [4]; -0.123 in assay [5]; 0.449 in assay [6]. The composite z-score in assay [7] is 1.05; in assay [9], -0.0895; in [10] it was -0.0618. The z-score in [8] is 0.458 (inactive).
In the case of `CC(=O)OC[C@H]1O[C@H](CC=NOCC[C@@H]2C=C[C@H](OC(C)=O)[C@@H](COC(C)=O)O2)C=C[C@@H]1OC(C)=O`, the composite z-score in assay [1] is -0.544; in assay [2] it was 1.16; in [3], -0.13; in assay [4], 0.414; in assay [5], 0.29; in assay [6], -0.254. The figures for the composite z-score in [7], in assay [9] and in [10] were 0.537, 0.425 and 0.0623, respectively. The z-score in [8] was 1.06 (inactive).
Regarding `CCOC(=O)[C@H](CC(C)C)NC(=O)CCC1CC(OC(=O)NCc2ccc3c(c2)OCO3)CC2(CCCC(COC(=O)NCCc3ccc(Cl)cc3)O2)O1` (stereo not given in full), the composite z-score in [1] was -0.549; in assay [2] it was -0.08; in assay [3], -0.129; in assay [4], 0.744; in assay [5] it was 0.331; in assay [6], 1.1. The composite z-score is 0.993 in assay [7], -0.0845 in assay [9] and -0.0237 in assay [10]. The z-score in assay [8] was 0.924 (inactive).
In the case of `COc1ccc(COC(=O)NN=C2C[C@@H](O)[C@@H](O)[C@@H]3[C@@H]4C(=O)N(C[C@@H]5CCCO5)C(=O)[C@@H]4CC[C@H]23)cc1`, the composite z-score in assay [1] was 0.467; in assay [2], 0.326; in [3], -0.076; in assay [4] it was -0.302; in assay [5] it was -0.467; in assay [6], -0.234. Also, the composite z-score is -0.563 in assay [7], 0.162 in [9] and 0.0106 in assay [10]. For the same compound, the z-score in [8] is -0.249 (inactive).
Regarding `CC(C)=CCCC(C)=CCON=C1C[C@@H](O)[C@@H](O)[C@@H]2[C@@H]3C(=O)N(Cc4ccc5c(c4)OCO5)C(=O)[C@@H]3CC[C@@H]12`, the composite z-score in [1] was -0.316; in assay [2], -0.777; in assay [3] it was -0.241; in [4], 0.31; in [5] it was 0.397; in assay [6] it was 0.364. The composite z-score in [7] is 0.974; in assay [9], 0.396; in assay [10], -0.0618. In addition, the z-score in assay [8] was 0.397 (inactive).
Regarding `CC(C)=CCCC(C)=CCON=C1C[C@@H](O)[C@@H](O)[C@@H]2[C@@H]3C(=O)N(Cc4ccc5c(c4)OCO5)C(=O)[C@@H]3CC[C@H]12`, the composite z-score is -0.386 in assay [1]; -0.203 in assay [2]; -0.0687 in [3]; 0.584 in [4]; 1.18 in assay [5]; 0.78 in assay [6]. Further, the composite z-score in [7] was 0.615; in assay [9], 0.416; in assay [10], -0.272. For the same compound, in [8], the z-score was 0.34 (inactive).
Take `CCN1C(=O)[C@H]2[C@H]3[C@H](O)[C@H](O)CC(=NNC(=O)OCc4ccccc4)[C@H]3CC[C@H]2C1=O`: the composite z-score in assay [1] was 0.307; in [2], 0.447; in assay [3], 0.0572; in assay [4] it was -0.0005; in assay [5] it was -0.0049; in assay [6] it was -0.117. The composite z-score in assay [7] is -0.696; in assay [9], 0.313; in assay [10] it was -0.13. Besides, the z-score in assay [8] was -0.209 (inactive).
Consider `CO[C@@H]1COC(=O)CC=C[C@H](C)[C@H](OC)COC(=O)[C@@H]2CCCN2C(=O)CC=C[C@H]1C`, for which the composite z-score in [1] is -0.811; in [2], 1.74; in [3], -0.196; in assay [4], 0.0967; in assay [5] it was -0.271; in [6], -0.285. Moreover, the composite z-score was 0.158 in assay [7], 0.0991 in assay [9] and -0.166 in assay [10]. The z-score in assay [8] is -0.331 (inactive).
Regarding `CCCNC(=O)OC[C@H]1O[C@H](CCON=C2c3cc(OC)ccc3O[C@H](c3cccc(OC)c3)[C@H]2O)C=C[C@@H]1Oc1ccc(OC)cc1`, the composite z-score in [1] was -0.231; in [2], 0.768; in assay [3], -0.0647; in [4], 0.884; in assay [5], 1.17; in assay [6] it was 0.64. Further, the composite z-score was 0.93 in assay [7], 0.167 in assay [9] and -0.0237 in assay [10]. In assay [8], the z-score is 0.446 (inactive).
As for `O=C1[C@H]2[C@H]3[C@H](O)[C@H](O)CC(=NO[C@@H]4O[C@H](CO)[C@@H](O)[C@H](O)[C@H]4O)[C@@H]3CC[C@H]2C(=O)N1C[C@@H]1CCCO1`, the composite z-score is -0.603 in [1]; -0.038 in assay [2]; -0.0908 in [3]; 0.529 in assay [4]; 1.06 in assay [5]; -0.0236 in assay [6]. The composite z-score in assay [7] worked out at 0.298; in assay [9] it was 0.254; in assay [10] it was 0.0505. In assay [8], the z-score is 0.746 (inactive).
In the case of `COc1ccc(COC(=O)NN=C2C[C@@H](O)[C@@H](O)[C@@H]3[C@@H]4C(=O)N(c5cccc(Oc6ccccc6)c5)C(=O)[C@@H]4CC[C@H]23)cc1`, the composite z-score in assay [1] was 0.937; in assay [2], -0.379; in assay [3], -0.138; in assay [4] it was 0.0478; in assay [5] it was -0.311; in assay [6], 0.783. Also, the results for the composite z-score in assay [7], in [9] and in assay [10] were -0.317, 0.85 and -0.0994, respectively. Besides, the z-score in [8] is 0.632 (inactive).
Turning to `CON=C1c2cc(OC)ccc2O[C@H](c2cccc(OC)c2)[C@H]1O`, the composite z-score was -0.289 in assay [1]; 0.707 in assay [2]; -0.0473 in [3]; 0.492 in assay [4]; 0.385 in [5]; 0.247 in assay [6]. For the same compound, the composite z-score is 0.945 in [7], 0.583 in assay [9] and 0.0053 in [10]. Besides, the z-score in assay [8] is 5.9 (inactive).
Regarding `Cc1cc2c(nc1C)CCCCN2CC(O)CN1CCCc2nc(-c3ccc(Br)cc3)ccc21` (stereo not given), the composite z-score in assay [1] is -0.193; in [2], 0.514; in assay [3], -0.019; in [4], 0.673; in [5], 0.513; in [6], 0.548. The composite z-score is 1.02 in [7], 0.5 in [9] and -0.146 in [10]. For the same compound, the z-score in assay [8] was 2.29 (inactive).
